VP16 counter: counter-screen for ROR gamma inhibitors: Gal4-VP16 reporter; AID 2546; 310,000 compounds, 3.5% hits; Potency, µM (titrated, usually from 53.6 µM), for the others: at the highest dose activity, negative = inhibition, hits mostly inhibitors; Drosophila S2 Gal4-VP16 UAS-luciferase, luminescence, 20 h;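 also: Gal4-VP16 expression switched on by copper sulfate through the metallothionein promoter; potency is read from the fitted curve at half-maximal effect; nearly all actives have a fitted effect of over 50% in size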
Six1-Eya2 blk: inhibitors of human Six1/Eya2 interaction; AlphaScreen GST-Six1/His-Eya2 binding, biochemical; stronger effect = lower value; Q15475+O00167; activity change, % (concentration not given with the values); 360,000 compounds, 0.56% hits; in the data active = activity change below about -65%; inconclusive = mostly about -30% to -63%
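Six1/Eya2 binding was read as AlphaScreen signal after compounds were pinned into GST-Six1 plus His-tagged Eya2 (5X stock 250/500 nM) in pH 8.0 Tris/NaCl/TCEP buffer, beads added, then incubated 1 h, 37 C, dark.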
RORgamma inh: ROR gamma (mouse) transcription inhibition; P51450; AID 2551; Potency, µM (series often up to 53.6 µM), for inactives: at the highest dose activity change, negative = inhibition, most hits filed as inhibitors; Drosophila S2 Gal4-RORgamma UAS-luciferase reporter, 20 h; 310,000 compounds, 5.4% hits; also: potency is read from the fitted curve at half-maximal effect; nearly all actives have a fitted effect of over 60% in size
Target sequence (P51450 whole entry, looked up, the tested form may be a part): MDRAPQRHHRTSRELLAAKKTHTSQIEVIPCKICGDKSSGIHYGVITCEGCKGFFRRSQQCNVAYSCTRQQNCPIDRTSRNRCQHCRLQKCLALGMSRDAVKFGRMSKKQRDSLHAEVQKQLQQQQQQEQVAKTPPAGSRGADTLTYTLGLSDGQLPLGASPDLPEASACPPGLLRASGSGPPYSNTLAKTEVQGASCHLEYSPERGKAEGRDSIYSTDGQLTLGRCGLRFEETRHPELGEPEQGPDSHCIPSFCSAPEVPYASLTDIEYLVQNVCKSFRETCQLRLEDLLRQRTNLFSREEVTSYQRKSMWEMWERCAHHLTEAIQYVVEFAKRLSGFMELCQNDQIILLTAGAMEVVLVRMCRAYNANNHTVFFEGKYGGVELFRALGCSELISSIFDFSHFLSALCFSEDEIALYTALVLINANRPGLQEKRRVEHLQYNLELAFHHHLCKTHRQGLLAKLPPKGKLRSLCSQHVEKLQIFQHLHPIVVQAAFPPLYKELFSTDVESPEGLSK
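Drosophila Schneider cells stably carrying a metallothionein-driven Gal4 DBD–ROR gamma fusion and a UAS-Photinus luciferase reporter were exposed to compound for 1 hr, then induced with copper sulfate (700 uM final) for 20 hr at ambient temperature before luminescence reading.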
PKM2 activator: activators of human pyruvate kinase M2 | purified PKM2, Kinase-Glo ATP luminescence, activation; response scale: 0% is enzyme alone, no compound | AID 1631 | 260,000 compounds, 0.34% hits | Potency, µM (highest dose often 57.5 µM), inactives show at the top dose activation, usual class: activators; also: potency is read from the fitted curve at half-maximal effect; nearly all actives have a fitted effect of over 55% in size
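hPK-M2, >95% pure; 0.1 mM ADP / 0.5 mM PEP final; imidazole pH7.2 buffer w/ 7 mM MgCl2, 50 mM KCl; 1 h RT; Kinase-Glo lum. Intermediate enzyme activity for dual inhibitor/activator qHTS.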
CtBP-E1A blk: blocks the CtBP interaction with E1A. AID 651724. 340,000 compounds, 0.49% hits. AlphaScreen GST-E1A/His-CtBP binding, 1536-well; stronger effect = lower value. activity change, % (concentration not given with the values); in the data active = activity change below about -65%; inconclusive = mostly about -30% to -63%
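Protein mix (5X: 125 nM each GST-E1A, His-CtBP) was incubated with pinned compound 2 h at 37 deg C in dark, in 50 mM Tris pH 8.0 buffer with 300 mM NaCl. Glutathione donor and nickel acceptor beads followed; AlphaScreen signal read after 1 h.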
Starred values were filed as active, the others as inactive; ? = inconclusive; . = no result given. Most compounds without a hit are left out; they make up all but 5.6% or so of the library. Unless noted, calls follow the shape of the dose curve; as a rule, active = well fitted curve in the direction sought with a large enough effect; inconclusive = small, poorly fitted or top-dose-only effect, or another doubt; inactive = no such curve, though single readings can be large; an effect the other way counts as inactive or inconclusive. % is scaled to controls: 0 for no effect and ±100 for the full control effect.

SMILES	VP16 counter	Six1-Eya2 blk	RORgamma inh	PKM2 activator	CtBP-E1A blk
Cc1csc(N/N=C/c2ccc([N+](=O)[O-])cc2)n1	-24%	-12	-52%	2%	-6
COc1ccc(CC(=O)Nc2ccc(C(=O)Nc3nccs3)cc2)cc1OC	12%	-81*	?	0%	-74*
CC(C)CC(=O)NC(=S)Nc1ccc(N2CCCC2)c(Cl)c1	2.8µM*	-26	0.4µM*	-20%	-8
COc1cc(-c2nc(-c3ccc4c(c3)-c3ccccc3S4(=O)=O)c(-c3ccccc3)[nH]2)cc(OC)c1O	4.5µM*	-13	?	11%	-13
COc1ccc(C(=O)NC(=S)NCCc2ccccc2)cc1	?	1	10µM*	0%	4
CCOC(=O)N1CCN(C(=O)CSc2ccc(-c3cccnc3)nn2)CC1	7%	.	-8%	-1%	.
COc1ccc(CC(=O)N2N=C(C)CC2(O)c2cccnc2)cc1 (stereo not drawn)	-2%	3	-45%	5%	6
Oc1ccc(CN2CCc3ccccc3C2)c2cccnc12	?	-94*	1µM*	-1%	-95*
O=C(NCCCN1CCOCC1)c1ccc2nc(Cc3ccccc3F)oc2c1	-3%	-1	?	.	10
CCN1Cc2c(/C=C/c3ccccc3)nc3ccc(OC)cc3c2N(c2cccc(Cl)c2)C1	-2%	-6	6%	4%	.
O=C(NC(=S)Nc1ccccc1O)c1cncc(Br)c1	.	-20	.	.	-9
C/C(=N\NC(=O)Cc1csc(N2CCOCC2)n1)c1ccccc1	4%	-3	14%	-15%	-1
COc1ccccc1NS(=O)(=O)c1cccc(C(=O)NCC(c2cccs2)N2CCOCC2)c1 (stereo not drawn)	.	6	.	.	1
O=C(N/N=C/c1cnc(N2CCCCC2)s1)c1ccc(Cl)cc1	?	0	2.2µM*	0%	.
c1ccc(CC2CCN(C3=Nc4cccc5cccc3c45)CC2)cc1	7.1µM*	?	?	-8%	?
COc1cc(NS(=O)(=O)c2ccc(NC(=O)/C=C/C(=O)O)cc2)nc(OC)n1	-3%	2	-26%	0%	-5
O=C(/C=C/c1ccccc1Cl)NCc1ccco1	-1%	-10	16%	-9%	-15
COCCNC(=S)N/N=C1\CC(C)CC(C)(C)C1 (stereo not drawn)	3.5µM*	-8	1µM*	5%	-2
Cc1ccc(-c2csc3nc[nH]c(=S)c23)cc1	0.014µM*	-16	0.025µM*	3%	2
CCNc1nc(SC(C)C(=O)OC)nc(N(C)C)n1 (stereo not drawn)	3%	5	34%	.	6
O=C(CCc1ccc(O)c(O)c1)NNC(=S)Nc1ccc(Br)cc1Cl	?	105	11µM*	7%	-8
O=C(Cn1cnc2c(nnn2Cc2ccccc2F)c1=O)NCC1CCCO1 (stereo not drawn)	-17%	10	-16%	7%	-3
O=C(NC1=NCCS1)c1cc(-c2cccnc2)nc2ccccc12	-1%	-2	11µM*	.	2
CC1(C(=O)NS(=O)(=O)C2CC2)CCN(C(=O)COCc2ccccc2)C1 (stereo not drawn)	.	14	.	.	10
CC(C)CNC(=S)N1CCN(C(c2ccccc2)c2ccccc2)CC1	?	-2	13µM*	2%	-3
SMILES	VP16 counter	Six1-Eya2 blk	RORgamma inh	PKM2 activator	CtBP-E1A blk
CCc1nnc(NC(=O)CSc2nccn2-c2cc(C)cc(C)c2)s1	?	1	18µM*	0%	-23
COC(=O)/C=C\c1cc(O)ccc1O	11µM*	.	14µM*	.	.
COCCNC(=S)NNc1ccc(Cl)c(C(=O)O)c1	1%	4	-7%	-8%	1
CN(N)C(=S)Nc1ccc(F)cc1	4%	4	-3%	1%	-2
CCN(CC(=O)Nc1ccccc1Br)C1CCCCC1	5%	19	14%	-1%	24
COc1ccc(CCNC(=O)CSc2nn3c(=O)c(C)nnc3s2)cc1OC	2%	-25	-1%	-7%	?
Cn1c(=N)n(CC(=O)c2ccccc2)c2ccccc21	11µM*	13	8.9µM*	0%	2
O=C(CCc1ccccc1)N/N=C/c1cc(Br)ccc1O	-13%	-4	2%	-4%	-12
